PubChem BioAssay AID1159580 (chemical genetic matrix, 2015)
About 2,000 (36%) of roughly 5,500 compounds were called active. Another 18% or so got no clear call; they are omitted. Cut-off read from the data, not from the text of the source: active = normalized growth mostly below about 0.91 (no sharp cut-off); inconclusive = no clear call, values can overlap the other calls; inactive = mostly above about 0.92. Some of the results follow.

Experiment: chemical genetic growth profiling, strain panel (AID 1159580);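 note: tested at 20 µM; growth read once vehicle control cultures reached saturation at 30 °C; 1 = growth at the plate median or of vehicle wells; lower values mean less growth of the strain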
Details: S. cerevisiae deletion strains, growth OD

Measured: normalized growth

FC(F)(F)C(Cl)Br (configuration not stated)
inactive: locus YAL021C, strain ccr4, active compounds read low 1.02 | locus YAL026C, strain drs2, active compounds read low 1.03 | locus YAL030W, strain snc1, active compounds read low 1.02 | locus YBL061C, strain skt5, active compounds read low 1.02 | locus YBR009C, strain hhf1, active compounds read low 1.04 | locus YBR023C, strain chs3, active compounds read low 1.03 | locus YBR171W, strain sec66, active compounds read low 1.05 | locus YBR231C, strain swc5, active compounds read low 1.03 | locus YBR279W, strain paf1, active compounds read low 1.03 | locus YCL011C, strain gbp2, active compounds read low 1.03 | locus YCL016C, strain dcc1, active compounds read low 1.02 | locus YCL061C, strain MRC1, active compounds read low 1.02 | locus YCL069W, strain vba3, active compounds read low 1.02 | locus YCR088W, strain abp1, active compounds read low 1.02 | locus YDL005C, strain med2, active compounds read low 1.03 | locus YDL040C, strain nat1, active compounds read low 1.02 | locus YDR001C, strain nth1, active compounds read low 1.01 | locus YDR069C, strain doa4, active compounds read low 1.02 | locus YDR137W, strain rgp1, active compounds read low 1.07 | locus YDR159W, strain sac3, active compounds read low 1.04 | locus YDR195W, strain ref2 1.05 | locus YDR297W, strain sur2, active compounds read low 1.01 | locus YDR334W, strain swr1, active compounds read low 1.02 | locus YDR335W, strain msn5, active compounds read low 1.02 | locus YDR392W, strain spt3, active compounds read low 1.01 | locus YEL003W, strain gim4, active compounds read low 1.02 | locus YEL037C, strain rad23, active compounds read low 0.997 | locus YEL061C, strain CIN8 (second series), active compounds read low 1.02 | locus YER015W, strain faa2, active compounds read low 1.02 | locus YER016W, strain bim1, active compounds read low 1.04 | locus YER111C, strain swi4, active compounds read low 1.03 | locus YER155C, strain BEM2 (second series), active compounds read low 1.02 | locus YFR010W, strain ubp6, active compounds read low 1.03 | locus YGL167C, strain pmr1, active compounds read low 1.04 | locus YGL173C, strain kem1, active compounds read low 1.02 | locus YGL227W, strain vid30, active compounds read low 1.04 | locus YGL240W, strain doc1, active compounds read low 1.02 | locus YGL253W, strain hxk2, active compounds read low 1.02 | locus YHR013C, strain ard1, active compounds read low 1.02 | locus YHR027C, strain rpn1, active compounds read low 1.03 | locus YHR142W, strain chs7, active compounds read low 1.03 | locus YJL092W, strain hpr5, active compounds read low 1.01 | locus YJL095W, strain BCK1 (second series), active compounds read low 1.01 | locus YJL115W, strain asf1, active compounds read low 1.01 | locus YJL129C, strain trk1, active compounds read low 1.06 | locus YJL154C, strain vps35, active compounds read low 1.02 | locus YJL164C, strain tpk1, active compounds read low 1.02 | locus YJL166W, strain qcr8, active compounds read low 1.03 | locus YJL187C, strain SWE1, active compounds read low 1.03 | locus YKL160W, strain elf1, active compounds read low 1.02 | locus YKR026C, strain gcn3, active compounds read low 1 | locus YKR091W, strain srl3, active compounds read low 1.02 | locus YLL001W, strain dnm1, active compounds read low 1.01 | locus YLL026W, active compounds read low 1.02 | locus YLL041C, strain sdh2, active compounds read low 1.02 | locus YLR027C, strain aat2, active compounds read low 1.02 | locus YLR221C, strain rsa3, active compounds read low 1.02 | locus YLR258W, strain gsy2, active compounds read low 1.02 | locus YLR262C, strain YPT6 (second series), active compounds read low 1.04 | locus YLR320W, strain mms22, active compounds read low 1.03 | locus YLR342W, strain FKS1, active compounds read low 1.02 | locus YLR357W, strain rsc2, active compounds read low 1.07 | locus YLR370C, strain arc18, active compounds read low 1.03 | locus YLR384C, strain iki3, active compounds read low 1.02 | locus YML120C, strain ndi1, active compounds read low 1.03 | locus YMR058W, strain fet3, active compounds read low 1.02 | locus YMR125W, strain sto1, active compounds read low 1.02 | locus YMR129W, active compounds read low 1.03 | locus YMR205C, strain PFK2, active compounds read low 1.03 | locus YMR231W, strain pep5, active compounds read low 1.02 | locus YNL071W, strain lat1, active compounds read low 1.03 | locus YNL209W, strain ssb2, active compounds read low 1.02 | locus YNL248C, strain rpa49, active compounds read low 1.03 | locus YNL322C, strain KRE1 (second series), active compounds read low 1.02 | locus YNR049C, strain mso1, active compounds read low 1.02 | locus YOR001W, strain rrp6, active compounds read low 1.04 | locus YOR070C, strain gyp1, active compounds read low 1.01 | locus YOR080W, strain dia2, active compounds read low 1.02 | locus YOR083W, strain WHI5, active compounds read low 1.01 | locus YOR106W, strain vam3, active compounds read low 1.04 | locus YOR265W, strain rbl2, active compounds read low 1.03 | locus YOR270C, strain vph1, active compounds read low 1.08 | locus YOR290C, strain snf2, active compounds read low 1.04 | locus YPL051W, strain arl3, active compounds read low 1.04 | locus YPL078C, strain atp4, active compounds read low 1.02 | locus YPL106C, strain sse1, active compounds read low 1.02 | locus YPL240C, strain hsp82, active compounds read low 1.02
